The target in this test is Dual specificity protein kinase CLK1 (Homo sapiens) (UniProt P49759). Nature of the test: CLK1 binders by thermal stabilization, biophysical, recombinant human kinase, DSF (AID 382). Conditions: buffer 10 mM HEPES, stronger effect = higher value.
The mark [1] stands for this setting: at 10 µM, protein 2 µM, pH 7.5, NaCl 150 mM.
[2] abbreviates: at 10 µM, protein 2 µM, pH 7.5, NaCl 150 mM, with 50 mM Arg/Glu.
Setting [3] is: at 10 µM, protein 2 µM, pH 7.5, NaCl 150 mM, with 50 µM L-Arg/L-Glu (1:1).
Where [4] appears, read: at 10 µM, protein 2 µM, NaCl 150 mM, with 50 mM Arg/Glu.
[5] abbreviates: at 10 µM, protein 2 µM, NaCl 150 mM.
The mark [6] stands for this setting: measured here: replicate experiment 2, at 10 µM, run 2, protein 2 µM, NaCl 150 mM, with 50 mM Arg/Glu.
[7] abbreviates: measured here: replicate experiment 2, at 10 µM, run 2, protein 2 µM.
Where [8] appears, read: measured here: replicate experiment 2, at 10 µM, run 2, protein 2 µM, NaCl 150 mM.

“And” between values parts separate entries of the source, which are not always exact repeats. Equal values may be shown once. The source made the active and inactive calls. No rule for the calls is given here.

Sequence of Dual specificity protein kinase CLK1 (Homo sapiens) (P49759 whole entry, looked up): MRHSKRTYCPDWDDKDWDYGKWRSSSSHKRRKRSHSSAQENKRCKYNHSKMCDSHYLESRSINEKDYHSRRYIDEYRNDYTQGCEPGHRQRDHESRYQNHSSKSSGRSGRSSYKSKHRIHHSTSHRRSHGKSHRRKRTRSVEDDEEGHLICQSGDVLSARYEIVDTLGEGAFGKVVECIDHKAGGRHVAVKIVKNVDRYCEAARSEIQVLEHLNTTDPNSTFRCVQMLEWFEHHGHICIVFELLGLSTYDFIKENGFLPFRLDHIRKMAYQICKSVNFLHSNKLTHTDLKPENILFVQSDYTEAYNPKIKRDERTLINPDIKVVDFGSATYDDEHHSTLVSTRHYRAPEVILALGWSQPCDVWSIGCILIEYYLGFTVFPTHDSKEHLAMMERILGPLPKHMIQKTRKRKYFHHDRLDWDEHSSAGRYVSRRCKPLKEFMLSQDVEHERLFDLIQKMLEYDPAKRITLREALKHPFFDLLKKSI

For the compound `Nc1ncc(-c2ccncc2)nc1NC1CCCCC1`, under setting [1], the Tm shift was 3.7 Celsius (active). As to `CCOC(=O)c1c(C)[nH]c(/C=C2\C(=O)Nc3ccccc32)c1C`, the Tm shift (at 10 µM, protein 2 µM) is 8.66 Celsius (active). In the case of `CN(C)S(O)(O)c1ccc2c(c1)/C(=C/c1cc3c([nH]1)CCCC3)C(=O)N2`, the Tm shift under setting [2] was 4.8 Celsius (active). Same read-out and setting: for `NC(=O)c1ccc(-c2nc(-c3ccc4c(c3)OCCO4)c(-c3ccccn3)[nH]2)cc1` the value was 6.3 Celsius (active). As to `NC1=N/C(=C2\CCNC(=O)c3[nH]ccc32)C(=O)N1`, the Tm shift under setting [3] is 6 Celsius (active). For `CCC(CO)Nc1ccc2ncc(-c3ccc(F)c(Cl)c3)n2n1` (stereo unspecified), the Tm shift under setting [4] is 5.64 Celsius (active).

`CCC(CO)Nc1ccc2ncc(-c3cccc(CO)c3)n2n1` (stereo unspecified): the Tm shift under setting [3] is 5.3 Celsius (active). For `O=c1cc(-c2ccccc2)oc2cc(O)c(O)c(O)c12`, the Tm shift under setting [5] is 4.05 Celsius (active). As for `Cc1cc(Nc2nc(-c3ccccc3)nc3ccccc23)n[nH]1`, the Tm shift under setting [3] was 5.8 Celsius (active). As for `Clc1ccc(-c2cnn3ccc(NCc4cccnc4)nc23)cc1`, the Tm shift under setting [1] is 4.33 Celsius (active). On to `O=c1c(-c2ccc(O)cc2)coc2cc(O)cc(O)c12`, for which, under setting [5], the Tm shift is 3.77 Celsius (active).

Regarding `COc1cncc(-c2cnc3ccc(NC4CCOCC4)nn23)c1`, the Tm shift under setting [3] is 3.2 Celsius (active). `CC(C)n1cnc2c(Nc3cccc(Cl)c3)nc(NCCO)nc21`: the Tm shift reads like this: under setting [5], 5.26 Celsius (active); under setting [2], 4.6 Celsius (active). As for `CCC(CO)Nc1ccc2ncc(-c3ccc(C(=O)O)cc3)n2n1` (stereo unspecified), the Tm shift under setting [3] was 4.8 Celsius (active). For the compound `CC(=O)c1cccc(-c2cnc3ccc(NCC4CC4)nn23)c1`, the Tm shift reads like this: under setting [4], 5.75 Celsius (active); under setting [6], 6.01 Celsius. As to `O=c1c(O)c(-c2ccc(O)cc2)oc2cc(O)cc(O)c12`, the Tm shift under setting [5] was 5.97 Celsius (active). Turning to `NC1=N/C(=C2/CCNC(=O)c3[nH]c(Br)cc32)C(=O)N1`, the Tm shift is, setting by setting: (at 10 µM, protein 2 µM) 4.9 Celsius (active); under setting [2], 4.4 Celsius (active); under setting [7], 10.5 Celsius.

Consider `O=c1c(O)c(-c2cc(O)c(O)c(O)c2)oc2cc(O)cc(O)c12`, for which the Tm shift under setting [5] was 6.89 Celsius (active). Take `Nc1nc(Nc2ccc(S(N)(=O)=O)cc2)nn1C(=S)Nc1c(F)cccc1F`: the Tm shift under setting [4] was 11.8 Celsius (active).

On to `O=c1c(O)c(-c2ccc(O)c(O)c2)oc2cc(O)ccc12`, for which the Tm shift under setting [5] was 7.11 Celsius (active).

Consider `OCC(O)CCO/N=C1/C(c2c(O)[nH]c3ccccc23)=Nc2ccccc21` (stereo unspecified), for which the Tm shift under setting [3] was 7.7 Celsius (active). On to `COc1ccc(Nc2nc(N)c(C(=O)c3ccc(OC)cc3)s2)cc1`, for which, where the note is “at 10 µM, protein 1.7 µM, pH 7.5, NaCl 150 mM, with 50 µM L-Arg/L-Glu (1:1)”, the Tm shift is 4.5 Celsius (active). Turning to `Oc1cccc(-c2cnc3ccc(NC4CCOCC4)nn23)c1`, the Tm shift under setting [3] is 5.1 Celsius (active).

`Nc1ncnc2c1c(I)cn2[C@@H]1O[C@H](CO)C(O)C1O` (stereo partly specified): the Tm shift by setting is: (at 10 µM, protein 2 µM) 4.43 Celsius (active); under setting [2], 5.2 Celsius (active); under setting [7], 10.5 Celsius. As for `Clc1cccc(-c2cnc3ccc(NCCc4ccccn4)nn23)c1`, the Tm shift under setting [1] was 4.83 Celsius (active).

Regarding `CN(C)CCCn1cc(C2=C(c3c[nH]c4ccccc34)C(=O)NC2=O)c2ccccc21`, the Tm shift was 6.98 Celsius (active) under setting [5] and 4.4 Celsius (active) under setting [2]. With `Clc1cccc(-c2cnc3ccc(NC4CCOCC4)nn23)c1`, the Tm shift by setting is: under setting [4], 6.06 Celsius (active); under setting [6], 5.83 Celsius. On to `CC(=O)Nc1cccc(-c2cnc3ccc(N[C@H](CO)C(C)C)nn23)c1`, for which, under setting [3], the Tm shift was 7.4 Celsius (active). Still for that read-out and setting: for `CCC(CO)Nc1ccc2ncc(-c3ccc(CO)cc3)n2n1` (stereo unspecified) the value was 5.3 Celsius (active). For the compound `COC(=O)c1cnc2oc3ccc(O)cc3c2c1-c1ccccc1`, the Tm shift reads like this: under setting [5], 6.11 Celsius (active); under setting [8], 3.9 Celsius. For `CC(C)C(CO)Nc1nc(Nc2cccc(Cl)c2)c2ncn(C(C)C)c2n1` (stereo unspecified), the Tm shift under setting [5] was 6.23 Celsius (active). Same read-out and setting: for `Cc1cc(O)c2c(c1)C(=O)c1cc(O)cc(O)c1C2=O` the value was 3.11 Celsius (active).

With `CC1N=C2SC=CN2C(=O)C1CCN1CCC(=C(c2ccccc2)c2ccc(F)cc2)CC1` (stereo unspecified), the Tm shift was 6.74 Celsius (active) under setting [5] and 3.6 Celsius under setting [8]. As to `O=C1NC(=O)C(c2cn(CCCn3ccnc3)c3ccccc23)=C1Nc1ccccc1`, the Tm shift under setting [3] is 5.8 Celsius (active). For `COc1cc(C2Oc3cc(O)cc(O)c3C(=O)C2=O)ccc1O` (stereo unspecified), the Tm shift under setting [5] is 6.14 Celsius (active). For `Fc1cccc(-c2cnc3ccc(NC4CCOCC4)nn23)c1`, the Tm shift under setting [3] was 4.5 Celsius (active).

For the compound `O=C1c2ccccc2-c2n[nH]c3cccc1c23`, the Tm shift is, setting by setting: under setting [5], 4.9 Celsius (active); under setting [8], 3.2 Celsius. For `O=c1c(O)c(-c2ccc(O)c(O)c2)oc2cc(O)cc(O)c12`, the Tm shift by setting is: under setting [5], 8.34 Celsius (active) and 6.74 Celsius (active); under setting [8], 6 Celsius. `CC(=O)Nc1cccc(-c2cnc3ccc(NC4CCOCC4)nn23)c1`: the Tm shift under setting [3] was 8.8 Celsius (active).

The record behind these values is PubChem BioAssay AID382 (SGCOxCompounds, 2006).
